Drawing on PubChem BioAssay (EPA / NIEHS), this text covers outcome and AC50 for 20 molecules.

Some compounds were tested as several samples or in several runs, with calls that do not always agree. The source made the active and inactive calls. How the source made its calls: active means hit-call score of the fitted dose curve at least 0.9, where 1 is the maximum; inactive means score below 0.9.

The nature of this assay: APR_HepG2_MicrotubuleCSK_24hr: Apredica 24-hour HepG2 Assay for Microtubule CSK Stabilty (AID 2282909). The settings on record: HepG2 microtubule cytoskeleton imaging, actives raise or lower the signal. The method, boiled down: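 Read-out: alpha-tubulin immunofluorescence intensity by automated high-content imaging of fixed HepG2 cells after 24 h compound treatment. Ten concentrations, 0.39 to 200 uM, in duplicate; DMSO 0.5% v/v. Taxol positive control; DMSO-normalized bidirectional curve fitting.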
For the molecule `O=C(O)COc1nc(Cl)c(Cl)cc1Cl`, the call was inactive. `CC(C)(C)c1ccc(CSc2cnn(C(C)(C)C)c(=O)c2Cl)cc1`: the call was inactive. On the same count and under the same terms, next, `COC(=O)C(C)Oc1ccc(Oc2ccc(Cl)cc2Cl)cc1` (stereo unspecified): “inactive”.

Take `CCOC(=O)C(Cl)Cc1cc(-n2nc(C)n(C(F)F)c2=O)c(F)cc1Cl` (stereo unspecified): the molecule was called inactive.

Regarding `CC1=C(C(=O)Nc2ccccc2)SCCO1`, the molecule was classed as inactive. On the same count and under the same terms, for `COc1cnc(OC)n2nc(NS(=O)(=O)c3c(OCC(F)F)cccc3C(F)(F)F)nc12` the value was “inactive”; for `CO/C=C(/C(=O)OC)c1ccccc1Oc1cc(Oc2ccccc2C#N)ncn1`, “inactive”; for `CCOC(=O)CC(SP(=S)(OC)OC)C(=O)OCC` (stereo unspecified), “inactive”. For the molecule `CC(C)Oc1cc(-n2nc(C(C)(C)C)oc2=O)c(Cl)cc1Cl`, the AC50 is 46.4 µM (active). Turning to `N#CC(CCc1ccc(Cl)cc1)(Cn1cncn1)c1ccccc1` (stereo unspecified), the concentration at half-maximal activity (AC50) was 104 µM (active). `Cc1c(F)c(F)c(COC(=O)C2C(/C=C(\Cl)C(F)(F)F)C2(C)C)c(F)c1F` (stereo unspecified): the outcome was inactive. The same measure, in the same setting: for `COc1nc(C)nc(NC(=O)NS(=O)(=O)c2ccccc2Cl)n1` the value was “inactive”; for `CCCCNC(=O)n1c(NC(=O)OC)nc2ccccc21`, “inactive”. The same measure, in the same setting: for `COC(=O)c1ccccc1C(=O)OC` the value was “inactive”. Same read-out and setting: for `COP(=S)(OC)Oc1nc(Cl)c(Cl)cc1Cl` the value was “inactive”; for `Cc1cc(Cl)ccc1OCC(=O)O`, “inactive”. As for `CON(C)C(=O)Nc1ccc(Cl)c(Cl)c1`, the molecule was classed as inactive. `COc1ccc(C(c2ccc(OC)cc2)C(Cl)(Cl)Cl)cc1`: the concentration at half-maximal activity (AC50) was 69.8 µM (active). Turning to `CCNc1nc(Cl)nc(NCC)n1`, the outcome was inactive.

For `CCCN(CCC)c1c([N+](=O)[O-])cc(S(N)(=O)=O)cc1[N+](=O)[O-]`, the concentration at half-maximal activity (AC50) was 109 µM (active) and the molecule was classed as inactive.

One may read the AC50 as the concentration giving half of the maximal activity seen.
